In PubChem BioAssay AID720 (The Scripps Research Institute Molecular Screening Center, 2007) one finds inhibition data, which are given here for 5 compounds.

About 140 (0.14%) of roughly 97,000 compounds were called active. The sample as a whole holds a higher share of actives than the screen did. Values without a mark were called inactive.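 Rule for the calls: active = inhibition above the screen-wide mean inhibition plus 3 SD (cut at about 15% in these data); inactive = the rest.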

One may read the inhibition as the drop in the measured response relative to a control, in per cent.

For this assay, the target named is Ephrin type-B receptor 4 (Homo sapiens) (UniProt P54760). In words: blockers of EphB4 ligand binding – biochemical, TNYL-RAW peptide probe, fluorescence polarization, primary screen (AID 720).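 Note: 0% = DMSO wells and 100% = excess unlabeled TNYL-RAW peptide.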 Conditions: EphB4 LBD / TNYL-RAW-Alexa532 peptide, at 7 µM, stronger effect = higher value. (In general: Fluorescence polarisation rises when a labelled molecule tumbles more slowly, as on binding a larger partner.)
Chain of Ephrin type-B receptor 4 (Homo sapiens) (P54760 whole entry, looked up, the tested form may be a part): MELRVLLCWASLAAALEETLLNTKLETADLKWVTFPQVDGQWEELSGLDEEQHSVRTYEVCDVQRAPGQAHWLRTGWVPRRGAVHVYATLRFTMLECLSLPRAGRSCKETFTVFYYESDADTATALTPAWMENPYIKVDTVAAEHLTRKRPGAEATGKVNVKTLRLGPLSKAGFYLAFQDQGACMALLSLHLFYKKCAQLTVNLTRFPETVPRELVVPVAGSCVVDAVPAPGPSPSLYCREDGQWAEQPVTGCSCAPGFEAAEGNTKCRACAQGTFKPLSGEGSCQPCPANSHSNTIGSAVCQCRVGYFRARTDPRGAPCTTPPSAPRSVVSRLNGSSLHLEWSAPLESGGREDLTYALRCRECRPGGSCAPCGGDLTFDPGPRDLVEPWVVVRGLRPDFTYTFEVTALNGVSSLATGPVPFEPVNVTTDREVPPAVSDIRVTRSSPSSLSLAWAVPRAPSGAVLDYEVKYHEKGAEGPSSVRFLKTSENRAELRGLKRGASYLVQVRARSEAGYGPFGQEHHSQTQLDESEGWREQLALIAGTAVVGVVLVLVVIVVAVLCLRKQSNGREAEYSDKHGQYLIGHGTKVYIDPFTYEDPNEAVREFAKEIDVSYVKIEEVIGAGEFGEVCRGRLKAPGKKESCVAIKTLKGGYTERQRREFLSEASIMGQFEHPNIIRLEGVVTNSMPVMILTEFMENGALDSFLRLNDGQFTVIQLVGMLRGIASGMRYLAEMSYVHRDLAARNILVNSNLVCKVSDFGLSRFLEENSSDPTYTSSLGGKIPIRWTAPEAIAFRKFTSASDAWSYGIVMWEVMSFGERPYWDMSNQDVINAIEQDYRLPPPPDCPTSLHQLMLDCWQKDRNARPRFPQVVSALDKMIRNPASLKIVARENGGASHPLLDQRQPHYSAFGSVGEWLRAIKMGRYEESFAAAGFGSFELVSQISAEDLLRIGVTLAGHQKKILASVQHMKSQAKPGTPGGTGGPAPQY
On to `CCc1cccc2c(C#N)cn(CC(=O)N3CCOCC3)c12`, for which the inhibition is 21.5% (active).

As for `CC(=O)Nc1ccccc1C(=O)OCC(=O)c1cccc2ccccc12`, the inhibition was -0.92%.

Take `OC(Cn1c2ccccc2c2ccccc21)C[n+]1ccccc1` (stereo not given): the inhibition is -2.91%.

Take `CC(=O)c1ccc(OC(NC(=O)Cc2ccccc2)C(Cl)(Cl)Cl)cc1` (stereo not given): the inhibition is 0.16%.

Consider `CCC(=O)CC(c1ccc([N+](=O)[O-])cc1)c1c(O)c2ccccc2oc1=O` (stereo not given), for which the inhibition is 0.56%.
